Bioassay records: PubChem, Sanford-Burnham Center for Chemical Genomics
In the library only some 28% were active in any assay of this set; here they are far more common.
CYP2C9 activ: CYP2C9 (human) activation | P11712 | recombinant CYP2C9, luciferin-H conversion, luminescence; stronger effect = higher value; factor 1 = untreated enzyme, 0 = blocked | activation factor at 5 µM | 96,000 tested, 1.4% active | AID 1024;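 active means activation factor of 2 or more for CYP2C9 at a 5 µM dose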;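 further: 0 = sulfaphenazole-blocked wells and 1 = vehicle-only wells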
Target sequence (P11712 whole entry, looked up): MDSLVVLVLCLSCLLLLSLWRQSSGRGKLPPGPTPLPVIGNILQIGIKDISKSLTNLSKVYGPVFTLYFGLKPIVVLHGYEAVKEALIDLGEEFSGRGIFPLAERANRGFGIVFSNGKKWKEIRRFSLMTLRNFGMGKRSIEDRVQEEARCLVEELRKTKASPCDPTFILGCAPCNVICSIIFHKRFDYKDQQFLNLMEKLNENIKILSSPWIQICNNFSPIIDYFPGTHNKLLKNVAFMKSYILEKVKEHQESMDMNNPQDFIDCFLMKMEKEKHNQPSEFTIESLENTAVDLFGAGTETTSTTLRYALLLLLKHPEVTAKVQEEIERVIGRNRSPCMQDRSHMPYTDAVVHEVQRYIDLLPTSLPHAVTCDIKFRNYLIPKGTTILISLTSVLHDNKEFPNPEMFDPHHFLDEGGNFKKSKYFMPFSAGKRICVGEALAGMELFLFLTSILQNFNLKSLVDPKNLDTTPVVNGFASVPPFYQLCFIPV
CYP2C9 inh: inhibitors of human CYP2C9; 96,000 tested, 20% active; CYP2C9 Supersomes, luciferin-H conversion, luminescence; inhibition, % at 5 µM; P11712;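 active means blocking of liver enzyme CYP2C9 beyond about 50% at 5 µM, limit read from the data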
CYP2C19 act: activators of human cytochrome P450 2C19; 96,000 tested, under 10 active; activation factor at 5 µM; AID 1025; recombinant CYP2C19, luciferin-H EGE luminescence; stronger effect = higher value; 0 = fully inhibited enzyme, 1 = untreated enzyme;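 active means activation factor of at least 2 at 5 µM in the primary screen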;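 further: 0 = wells with 2.5 mM tranylcypromine and 1 = vehicle-only wells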
CD11b adhes enh: CD11b/CD18-fibrinogen binding enhancement | P05107+P11215 | K562 CD11b/CD18 adhesion to fibrinogen, ATPlite luminescence | activation, % at 10 µM | 93,000 tested, 0.07% active;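 active means 10 µM primary screen giving 50% or more activity, confirmed by 40% or more on retest at that dose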
Mac1 fbg inh: inhibitors of human CD11b/CD18 binding to fibrinogen; P05107+P11215; K562 CD11b/CD18 adhesion to fibrinogen, ATPlite luminescence; Mn2+ added to activate the integrin; inhibition, % at 10 µM; 93,000 tested, 0.54% active;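 active means primary inhibition of 50% or more at 10 µM, then 40% or more on retest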
CYP2C19 inhib: human CYP2C19 inhibition. P33261. CYP2C19 Supersomes, luciferin-H EGE luminescence, 30 min. inhibition, % at 5 µM. 96,000 tested, 21% active;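 active means CYP2C19 inhibition above a set limit at 5 µM in the primary screen, cut at about 50% in these data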;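 further: plate controls were negative control wells for no effect and 2.5 mM tranylcypromine positive control for full effect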
* marks the source's active call; other numbers are inactive results; · = not tested or not shown.

SMILES	CYP2C9 activ	CYP2C9 inh	CYP2C19 act	CD11b adhes enh	Mac1 fbg inh	CYP2C19 inhib
O=C(CSc1nc2ccccc2[nH]1)c1ccc(Cl)s1	0.1	92*	0	4	2	98*
COc1ccc(-n2c(-c3ccccc3)nnc2-c2ccc(Cl)cc2)cc1	1	-4	1	2	7	-1
Nc1nc(Nc2ccc(Cl)cc2)nc2ccccc12	0.5	46	0.6	-4	85*	44
CCCN=C1N/C(=C\c2ccco2)C(=O)N1c1ccccc1	0.8	22	0.9	-3	2	12
COC(=O)CN(C(=S)Nc1ccccc1)C1CC(=O)N(c2ccc(OC)cc2)C1=O (centres undefined)	1	5	0.6	·	·	42
S=C(NCCCc1ccccc1)Nc1ccc(Cl)cc1	·	·	·	-8	101	·
CCc1ccc(-c2cc(C(=O)Nc3ccc(S(=O)(=O)NC(C)=O)cc3)c3ccccc3n2)cc1	1	3	0.8	-5	29	18
COc1ccc(Cn2c(-c3ccc(Br)cc3)c[n+]3ccccc23)cc1	·	·	·	3	19	·
CCOc1ccccc1NC(=O)CCN1CCN(S(=O)(=O)c2ccc(Br)cc2)CC1	0.6	36	0.4	-1	-6	63*
CCc1n[nH]c2c1/C(=N\O)CC(c1ccccc1)C2 (centres undefined)	0	98*	0	3	-5	96*
CN(C)[C@H]1N(C(=O)c2ccc(Br)cc2)N=C2c3ccccc3S(=O)(=O)N21	0.4	57*	0.6	-2	12	45
Cc1onc(-c2c(Cl)cccc2Cl)c1C(=O)N1C=CC(C(F)(F)F)=NCC1	0.7	33	0.4	5	1	59*
CCN(CC)S(=O)(=O)c1cc(C(=O)Nc2ccccc2C(=O)O)ccc1OC	0.1	86*	0.9	·	·	13
CCOC(=O)c1cc2oc(C)cc2n1CC(=O)OC1CCCCC1	0.7	27	0.7	10	-5	26
C[C@H](NC(=O)c1ccccc1Cl)C(=O)OCC(=O)N1CC2(C)CC1CC(C)(C)C2 (some centres undefined)	·	·	·	2	25	·
COc1cccc(CNC(=O)c2cc3ccccn3n2)c1	1.3	-33	0.3	-2	0	66*
CC(C)(C)C(=O)N1CCC(O)(CS(=O)(=O)Cc2ccccc2Cl)CC1	0.9	14	0.9	7	-42	13
Cc1nn(Cc2ccc(C(=O)Nc3ccc(C(=O)OC(C)C)cc3)o2)c(C)c1Cl	0.4	63*	0.5	4	25	46
Cc1cccc(NC(=O)c2cc3n(n2)C(C(F)(F)F)CC(c2ccc4c(c2)OCO4)N3)c1 (centres undefined)	0.1	87*	0.6	24	-26	39
COCCn1c(C)cc(C(=O)COc2nc3ccccc3nc2C)c1C	1	-4	0.8	0	10	16
O=C1c2ccccc2NC(c2ccco2)N1O (centres undefined)	0.9	8	1	0	-19	3
CCOc1ccc(OCc2ccc(C(=O)NCc3ccncc3)o2)cc1	0.2	80*	0.1	-3	9	92*
N#Cc1nc(-c2ccco2)oc1N1CCC(Cc2ccccc2)CC1	0.1	91*	0.2	0	47	82*
COC(=O)c1cc(F)c(-n2cncn2)c(F)c1	0.9	9	0.3	·	·	70*
O=C(COc1ccccc1)NCCSCc1ccco1	0.4	63*	0.1	-4	-36	85*
SMILES	CYP2C9 activ	CYP2C9 inh	CYP2C19 act	CD11b adhes enh	Mac1 fbg inh	CYP2C19 inhib
COc1cc(C(=O)OCC(=O)Nc2ccc(F)cc2F)cc(OC)c1OC	0.7	33	0.4	-3	1	65*
O=C1COc2ccc(C(=O)c3ccccc3)cc2CN1	0.9	7	0.8	-2	2	17
O=C1c2ccccc2C(=O)N1CCCOc1ccccc1	0.8	20	0.2	0	1	85*
COC(=O)c1cc(Br)c(=O)n(Cc2ccc(C(=O)O)cc2)c1	1.1	-5	1.1	6	-6	-14
COCCNC(=O)c1onc(CSc2ccccc2)c1C(=O)O	0.7	34	0.8	·	·	25
COc1cc(-c2nnc(COC(=O)c3cc(C)nc4ccc(C)cc34)o2)cc(OC)c1OC	0.1	88*	0.1	18	-22	90*
Nc1ccc(CCc2nc3ccccc3o2)cc1	0.2	76*	0	0	-6	96*
